Source: PubChem BioAssay (NCI)
“And” between values parts separate entries of the source, which are not always exact repeats. Equal entries are not always repeated. The panel holds about 83,000 compounds, 20% with a hit somewhere; the sample as a whole holds those more often.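 Cell lines were cultured in 96-well plates, exposed to a single compound concentration, and assessed for percent growth 48 hours later.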 Values without a mark were called inactive. The source made the active and inactive calls. Rule for the calls: active = growth percent below 10; inactive = the rest.

What follows are compounds tested on MDA-MB-468 breast (assay: NCI-60 one-dose screen, 48 h (100 = growth as untreated, 0 = no growth, -100 = all killed)). Details: 10 µM unless noted.

Going from `CCCCCCCCCCCCC1CCC/C=C\CCC(=O)O1` (stereo not given) to `CCN(CCNc1ccc(C)c2sc3cc(Cl)ccc3c(=O)c12)CC(C)O` (stereo not given), the growth falls from 100% to 62.2%.

First: Cn1cc(-c2nn3cc(-c4cccs4)nc3s2)c2cc(F)ccc21
Second: COc1ccc(-c2cc(Cc3cccs3)c(=O)n(Cn3ccc4ccccc43)n2)cc1
The growth of the first is lower: 44.4% for the first, 110% for the second.

Compared with `Clc1ccc(Nc2ncnc3c2sc2ncccc23)cc1`, `NCCCNc1nc2ccc(Cl)cc2c2c(=O)c3cc(F)ccc3sc12` is higher in growth: 23% for the first, 43.3% for the second.

Compared with `COc1cc(/C=N\Nc2ccccc2)ccc1OC(=O)c1ccccc1`, `c1ccc(CNc2c3ccccc3nc3ccccc23)cc1` is lower in growth: 44.2% for the first, 19.4% for the second.

First: CCOC(=O)c1ccc2[nH]c(-c3ccccc3)cc(=O)c2c1
Second: CCOC(=O)c1c(O)c2cc(-c3ccccc3)nc(OCC)c2c(=O)n1C
The growth of the first is higher: 105% for the first, 89% for the second.

First: O=c1[nH][n+](-c2ccc(Cl)cc2)no1
Second: CCOC(=O)N1C/C(=C/c2ccc(Cl)cc2)C(=O)/C(=C/c2ccc(Cl)cc2)C1
The growth of the first is higher: 93.2% for the first, 33.1% for the second.

Compared with `Cc1ccc(S(=O)(=O)c2nc(-c3ccccc3)oc2SCC(N)=O)cc1`, `Cc1cc(O)c(C2=NN(c3ccc(S(N)(=O)=O)cc3)C(c3ccccc3Cl)C2)cc1Cl` (stereo not given) is lower in growth: 91.7% for the first, 28.9% for the second.

First: CCNC(=O)Oc1ccc(/C(=C(\C)c2ccccc2)c2ccc(OCCN(CC)CC)cc2)cc1
Second: CC(=O)/C(=C/c1ccc([N+](=O)[O-])cc1)C(=O)c1ccccc1
The growth of the first is lower: 79.3% for the first, 114% for the second.

Going from `Cc1cc2nc(CS)[nH]c2cc1C` to `COc1cccc(-c2nc(-c3ccc(NC(=O)C(C)C)cc3)[nH]c2-c2ccnc(Br)c2)c1`, the growth falls from 85.2% to 26.4%.

Going from `COc1cc(/C=C/C(=O)c2cccc(-n3cc(-c4cc(OC)c(OC)c(OC)c4)[nH]c3=O)c2)cc(OC)c1OC` to `COc1ccc(C2CC(c3cccc(OC)c3)=NN2C(=O)c2cc(OC)c(OC)c(OC)c2)cc1` (stereo not given), the growth rises from 27.7% to 29.2%.

First: COc1cc2nccc(Oc3ccc(NC(=O)C4(C(=O)Nc5ccc(F)cc5)CC4)cc3)c2cc1OC(=O)c1ccc(N)cc1
Second: Cc1ccc(NC(=O)c2cc(NCc3cc(O)ccc3O)ccc2O)cc1
The growth of the first is lower: 59.3% for the first, 86.6% for the second.

First: N#CC(C(=O)/C(=N/NC(=O)c1ccccc1O)C(C#N)c1ccccc1)c1ccccc1 (stereo not given)
Second: COc1ccc(/C=C(/C(=O)N2CCN(c3ccccc3)CC2)c2cc(OC)c(OC)c(OC)c2)cc1O
The growth of the first is higher: 67.1% for the first, 17.6% for the second.

First: N#CC1=C(c2ccc(Br)cc2)NC(SCC(=O)c2ccc(Br)cc2)NC1=O (stereo not given)
Second: Cc1ccc(Sc2nnc(/N=C3\C(=O)Nc4ccccc43)s2)cc1
The growth of the first is higher: 113% for the first, 102% for the second.

Compared with `O=C(/C=C/c1ccc(C(F)(F)F)cc1)c1ccc(Nc2nc(NCCO)nc(N3CCOCC3)n2)cc1`, `Cn1ccnc1CN1CCSC(C(=O)Nc2ccccc2)C1` (stereo not given) is higher in growth: 20.4% for the first, 87.8% for the second.

In the case of `CCC(C)[C@H]1O[C@]2(CC[C@@H]1C)C[C@@H]1C[C@@H](C/C=C(\C)[C@@H](OC3C[C@H](OC)C(O[C@H]4C[C@H](OC)[C@@H](O)[C@H](C)O4)[C@H](C)O3)[C@@H](C)/C=C/C=C3\CO[C@@H]4[C@H](O)C(C)=C[C@@H](C(=O)O1)[C@]34O)O2` (stereo not given in full), the growth is reported as 10.5%.

`NCCCNc1nc2ccccc2c2c(=O)c3cc(C(F)(F)F)ccc3sc12` was tested, and the growth was -49.1% (active).
`COc1cc(/C=C/c2cc(/C=C/c3ccc(O)c(OC)c3)n(C(=O)Cc3ccccc3)n2)ccc1O` was tested, and the growth was -4.29% (active).
`c1ccc2c(c1)oc1c3cccnc3ccc21` was tested, and the growth was -62% (active).
`CN1C(=O)/C(=C/c2ccc(C(=O)Nc3ncc(Cc4cccc(C(F)(F)F)c4)s3)cc2)SC1=S` was tested, and the growth was -2.76% (active).
In the case of `COc1cc(-c2nc3cc(Cl)c(Cl)cc3[nH]2)ccc1OCC(=O)N=Nc1c(O)[nH]c2ccc(Cl)cc12`, the growth is reported as -56.3% (active).
For `CCOC(=O)C1=C(C)NC(C)=C(C(=O)OCC)C1`, the growth was 97.7% and 86.9%.
`C=C1C(=O)O[C@H]2[C@H]1CC/C(COC(=O)CSCSCC(=O)OC/C1=C/CC[C@@]3(C)O[C@H]3[C@H]3OC(=O)C(=C)[C@@H]3CC1)=C\CC[C@@]1(C)O[C@@H]21` was tested, and the growth was -14.2% (active).
`O=C(CCn1c[n+](CC(=O)c2ccc(-c3ccccc3)cc2)c2ccccc21)Nc1cccc2cccnc12` was tested, and the growth was -31.2% (active).
For `O=C(Nc1ccccc1O)c1ccc(CNC(=O)c2ccsc2Nc2ccnc(C(F)(F)F)c2)cc1`, the growth was -17.2% (active).
With `O[N+]1=CC=CCC1=S.On1ccccc1=S.[Zn]` the growth was -75.8% (active).
In the case of `CN1CCN(Cc2ccc(NC(=O)c3cncc(C#Cc4cnc5ccc(N6CCN(C)CC6)nn45)c3)cc2C(F)(F)F)CC1`, the growth is reported as -75.2% (active).
